Screening data (PubChem BioAssay)
Rows were chosen to be rich in hits. Some 21% of all compounds tested hit in one or more screens of this group.
Cycloheximide cs: Cycloheximide Counterscreen for Small Molecule Inhibitors of Shiga Toxin | 300,000 tested, 12% active | cell reporter, cycloheximide protein synthesis inhibition counterscreen | max response, %; in the data active = max response mostly above about 13%, no sharp cut-off; inactive = mostly below about 14%; also: read at 38.3 µM for the half of the compounds with a filed dose; 0% is about no effect
Shiga inhibitor: A qHTS for Small Molecule Inhibitors of Shiga Toxin; AID 2315, 2010; 290,000 tested, 9.2% active; Vero cells, Shiga toxin protein synthesis inhibition reporter; inhibition, % at 38.7 µM; in the data active = inhibition mostly above about 28%, no sharp cut-off; inactive = mostly below about 43%; also: 0% is about no effect
NS1 inh: qHTS Assay for Inhibitors of Influenza NS1 Protein Function. Potency, µM (series often up to 46.1 µM), inactives show at the top dose activity, positive = more growth. AID 2326, 2010. 270,000 tested, 0.4% active; calls by dose curve; also: potency is read from the fitted curve at half-maximal effect; actives are rising curves; nearly all actives have a fitted effect of over 50% in size
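OD600 was taken as the measure of yeast growth restored by compound in an NS1-expressing S. cerevisiae strain. Cells had been washed out of glucose medium and diluted 1:100 into galactose -URA medium, pH 6.0.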
Pf growth 96h: Primary qHTS for delayed death inhibitors of the malarial parasite plastid, 96 hour incubation. P. falciparum luciferase reporter growth, 96 h. Potency, µM (highest dose often 28.7 µM), inactives show at the highest dose activity change, negative = inhibition, actives largely listed as inhibitors. 320,000 tested, 6.9% active. AID 504834, 2011; also: potency is read from the fitted curve at half-maximal effect; % is scaled to controls: 0 for no effect and ±100 for the full control effect
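Erythrocytes infected with luciferase-expressing P. falciparum were dispensed at 2% hematocrit and 0.05% parasitemia (final), then incubated with compounds 96 hours at 37 C in 5% CO2. Luminescence after detection reagent addition reported growth.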
Pf growth 48h: Primary qHTS for delayed death inhibitors of the malarial parasite plastid, 48 hour incubation; 310,000 tested, 5.9% active; P. falciparum luciferase growth in erythrocytes, 48 h; Potency, µM (top dose mostly 28.7 µM), for inactives: at the highest dose activity change, negative = inhibition, most hits filed as inhibitors; also: potency is read from the fitted curve at half-maximal effect; % is scaled to controls: 0 for no effect and ±100 for the full control effect
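Cell-based growth assay: transgenic P. falciparum expressing firefly luciferase, cultured in red cells within RPMI 1640 containing 0.5% w/v Albumax, 24 mM bicarbonate and gentamycin. A drop in luciferase activity indicates inhibition.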
Numbers without * were called inactive; ? = inconclusive; . = no result shown; + = active, no number; [ ] = another dose, or the depositor's remark. Unless noted, calls follow the shape of the dose curve; as a rule, active = well fitted inhibition curve with a large enough effect; inconclusive = small, poorly fitted or top-dose-only effect, or another doubt; inactive = no such curve, though single readings can be large or run the other way.

SMILES	Cycloheximide cs	Shiga inhibitor	NS1 inh	Pf growth 96h	Pf growth 48h
CC(Oc1ccc(Cl)cc1Cl)C(=O)Nc1ccc2oc(-c3ccncc3)nc2c1 (stereo not given)	-4	-9	-103%	-12%	-18%
O=C(NC1CCCCC1)C(=O)c1c[nH]c2ccccc12	32*	69*	-18%	2%	66%
CCc1ccc(CN(C)Cc2nc(Cc3ccc(OC)c(OC)c3)no2)nc1	-2	-6	-4%	5%	?
Cc1[nH]c2ccccc2c1C(=O)C(=O)N1CCN(C)CC1	-3	-10	.	48%	12%
CCc1nc2ccc(C(=O)N3CCN(c4ccccc4)CC3)cc2nc1CC	-3	1	10%	2.6µM*	-5%
CCc1ccc(OCC(=O)N2CCN(c3ccccc3F)CC2)cc1	12	34	.	6.6µM*	17%
CCOC(=O)C(C)Oc1ccc(=O)n(-c2ccccc2)n1 (stereo not given)	-2	-5	1%	1.9µM*	-2%
COc1ccc(CNC(=O)C(=O)NCC2OCCN2S(=O)(=O)c2ccc(F)cc2)cc1 (stereo not given)	28*	32*	-11%	63%	88%
COc1ccc(NC(=O)c2ccc3c(c2)OCO3)cc1	33*	44	10%	?	203%
O=C(CN1C(=O)C2C3CCC(C3)C2C1=O)N1CCN(Cc2ccccc2)CC1 (stereo not given)	-1	15	-8%	22%	28%
Cc1ccccc1OCc1nc2ccc(S(=O)(=O)N3CCOCC3)cc2[nH]1	-5	-16	1%	?	.
O=C(Nc1ccon1)c1csc2ccccc12	9.7*	31	-35%	.	-9%
O=C(c1ccccc1)c1ccc(OCCO)cc1	16	38*	2%	27%	36%
O=C(c1cc(COc2ccc(F)cc2Cl)on1)N1CCCCCC1	53*	89*	-36%	1%	55%
Oc1ccc(/C=C/c2ccc3ccccc3n2)cc1	7	24	.	?	196%
O=C(CSc1nc2ccccc2s1)N1CCCCC1	43*	124*	-8%	.	129%
Cc1ccc(NC(=O)c2nc[nH]c2C(=O)N2CCc3ccccc3C2)cc1	.	.	.	?	-1%
Cc1ccc(-c2nnc(NC3CCCCC3)c3ccccc23)cc1S(=O)(=O)N1CCN(C)CC1	1	-17	-10%	?	.
COc1ccc(-n2cc(CNCc3cccnc3)c(-c3cccc(F)c3)n2)cc1	16	51	1%	?	13µM*
O=C(NCC1CCCO1)c1cc2ccccc2[nH]1 (stereo not given)	15*	121*	1%	?	15%
Cc1ccc(NC(=O)CCn2nnc3ccccc32)cc1	25*	79*	-3%	14%	50%
CC(=O)NS(=O)(=O)c1ccc(NC(=O)/C=C/c2ccco2)cc1	-3	3	.	52%	4%
O=C(COC(=O)c1n[nH]c2ccccc12)c1cc(F)ccc1F	30*	44*	.	12%	-11%
CC(=O)c1nc2ccccc2n1S(=O)(=O)c1ccc(C)cc1	23*	3	4%	3%	100%
CCc1nnc(NS(=O)(=O)c2ccc(NC(=S)NC(=O)/C=C/c3ccc([N+](=O)[O-])cc3)cc2)s1	1	10	20%	-24%	-14%
SMILES	Cycloheximide cs	Shiga inhibitor	NS1 inh	Pf growth 96h	Pf growth 48h
CN1CCc2c(sc(/N=C/c3cc(C(C)(C)C)ccc3O)c2C#N)C1	2	11	7%	?	2%
OCC(O)/C=N/Nc1nc2ccccc2s1 (stereo not given)	6	48*	.	?	69%
COc1ccc(C/C(C)=N/NC(=S)Nc2ccc(C(C)C)cc2)cc1	10	-7	19%	23%	8%
CC(C)NC(=O)c1ccc(C2SCC(=O)N2Cc2ccccc2)cc1 (stereo not given)	1	-6	-1%	37%	?
O=C(CSc1ccsc1[N+](=O)[O-])NC1CCCC1	7	13	.	?	-12%
CCCCCCN(C(=O)CCCCCN1C(=O)NC(c2ccc(-c3ccccc3)cc2)C(C(=O)OCc2ccccc2)=C1C)C(C(=O)NCCCC)C1CCCCC1 (stereo not given)	-7	16	-5%	2.6µM*	0.83µM*
C/C=C(\C)c1nnc(NC(=O)c2ccco2)s1	15*	56*	10%	5%	100%
COc1cccc(Nc2nnc(SCC(=O)N(CC(C)C)CC(C)C)s2)c1	-4	-5	4%	1.3µM*	?
COc1ccc(Cn2nnnc2C(c2ccccc2Cl)N2CCN(C3CCCC3)CC2)cc1 (stereo not given)	-9	-18	-8%	75%	15µM*
COc1cc2c(cc1N/C=C(\C#N)c1nc(-c3ccc(F)cc3)cs1)oc1ccccc12	0	-5	0%	?	9.3µM*
Cc1ccc(CN(CC(=O)NC2CCCC2)C(=O)CSc2nnc(COc3ccccc3)o2)cc1	-2	8	12%	?	-4%
CCOC(=O)c1ccccc1NC(=O)c1cccs1	-8	-17	-17%	?	7%
CC(NC(=O)c1ccc(F)cc1)C(=O)NC1=NCCS1 (stereo not given)	1	-1	.	?	38%
COc1ccccc1C(C(=O)NCc1ccccc1)N(C(=O)c1csnn1)C1CC1 (stereo not given)	-2	-9	-7%	-5%	-7%
Fc1ccc(N/N=C/c2ccc(N3CCOCC3)cc2)c(F)c1	34*	75*	0%	91%	73%
CCOC(=O)c1c(C)[nH]c(C(=O)OCC(=O)NCc2ccc(C)cc2)c1C	.	.	.	-31%	-12%
Cc1ccc(-c2c[n+](CC(=O)Nc3ccccc3C)c3n2CCC3)cc1	-2	-4	-5%	6.6µM*	?
Cc1cccc(CC(C)NC(=O)c2cc(COc3ccc(F)cc3F)on2)n1 (stereo not given)	49*	45*	-19%	-16%	18%
O=C(Cn1nnc2ccccc21)OCC(=O)c1ccc(Cl)cc1	2	3	-3%	86%	11%
CC(=O)/C=C(\C)NCCNc1c(F)c(F)c(CO)c(F)c1F	-4	-14	13%	.	13%
Clc1ccccc1-c1nc2nc3ccccc3nc2n1-c1ccc2c(c1)OCO2	-2	-14	-47%	10µM*	?
COCCN(CC(=O)Nc1cccc(C)c1C)C(=O)CN1C(=O)NC2(CCCCC2)C1=O	.	.	.	-37%	0%
CC(C)(CC(=O)Nc1ccccc1)C(=O)O	.	.	-1%	.	.
Cc1ccccc1/C=C/c1nc2ccccc2c(=O)n1CCc1ccccc1	-3	-2	4%	-5%	13µM*
